Results on 20 molecules are retold here after the supplement of paper PMC11219838.

A number with no mark means an inactive call.

This assay deals with Caenorhabditis elegans L1 (N2). The experiment in a line: survival and reproduction score of C. elegans L1 (0: 0-10 living worms, 1: 11-20, 2: 21-50, 3: >50, 4: overgrown) (score 0-4); higher = more worms, less nematicidal, active = 1 or less; extreme values may be limits of the assay. The following applies: 60 µM; 6 days; temperature: 20 °C. A digest of the protocol:
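Compound was pinned to a final 60 µM (0.6% v/v DMSO) into 96-well wells, each holding about 20 synchronized C. elegans N2 L1s and E. coli HB101 in liquid NGM. After 6 days of shaking at 200 rpm and 20 °C in sealed plates, the worms in each well were examined. The ordinal readout of survival and reproduction, based on living worms per well, was assessed under a dissection microscope. On this scale 0 meant 0–10 worms and 4 meant overgrown, starved wells, and two biological replicates were averaged.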
Consider `N#Cc1ccc(CSc2nnc(-c3ccco3)o2)cc1`, for which the “survival and reproduction score” value is 1.5.

For `O=C(CSc1nnc(-c2ccco2)o1)Nc1cccc2ccccc12`, the “survival and reproduction score” value is 4.

Regarding `Clc1ccc(-c2noc(-c3cccnc3)n2)cc1`, the “survival and reproduction score” value was 0 (active).

Take `Cc1ccc(-c2noc(COc3cccc(C)c3)n2)cc1`: the “survival and reproduction score” value was 4.

As for `COc1ccc(-c2noc(COc3ccc(C4CCCCC4)cc3)n2)cc1`, the “survival and reproduction score” value is 4.

As to `COc1ccc(C(=O)CSc2nnc(-c3cccc(Br)c3)o2)cc1`, the “survival and reproduction score” value was 4.

With `c1ccc(CSc2nnc(-c3ccccc3)o2)cc1`, the “survival and reproduction score” value is 0 (active).

With `COc1ccccc1-c1nnc(SCc2ccccc2C)o1`, the “survival and reproduction score” value is 4.

Turning to `Cc1ccc(-c2noc(-c3ccc(Br)o3)n2)s1`, the “survival and reproduction score” value was 0 (active).

In the case of `COc1nc(-c2ccccc2)ccc1-c1noc(-c2ccccc2Cl)n1`, the “survival and reproduction score” value was 4.

`Clc1cccc(-c2nc(-c3cccnc3)no2)c1`: the “survival and reproduction score” value was 2.

Turning to `c1coc(-c2nnc(-c3ccco3)o2)c1`, the “survival and reproduction score” value is 4.

For the molecule `COc1cccc(-c2nc(-c3ccc(C)cc3)no2)c1`, the “survival and reproduction score” value was 0 (active).

For the molecule `COc1ccc(NC(=O)CSc2nnc(-c3ccc(Br)cc3)o2)cc1`, the “survival and reproduction score” value is 4.

On to `O=C(CSc1nnc(-c2ccc(Cl)cc2Cl)o1)Nc1ccccn1`, for which the “survival and reproduction score” value is 4.

Take `COc1ccccc1-c1nc(-c2ccc(Cl)cc2Cl)no1`: the “survival and reproduction score” value was 4.

As to `Cc1cc(C)c(C)c(OCc2nc(-c3cccnc3)no2)c1`, the “survival and reproduction score” value is 4.

`CC1CC(C)CN(C(=O)CSc2nnc(-c3ccccc3)o2)C1` (stereo not given): the “survival and reproduction score” value is 4.

`c1ccc2cc(-c3nc(-c4ccncc4)no3)ccc2c1`: the “survival and reproduction score” value was 0 (active).

As for `c1ccc(-c2noc(C3COc4ccccc4O3)n2)cc1` (stereo not given), the “survival and reproduction score” value is 0 (active).
